Experimental findings from PubChem BioAssay (NCI) are described below.

Some test systems named below: DU-145 prostate; MALME-3M melanoma; MDA-MB-231 breast; RXF 393 renal; SF-268 CNS; SF-295 CNS; SF-539 CNS; UACC-257 melanoma; M14 melanoma.
Common to all, as to experiment: NCI-60 one-dose screen, 48 h (100 = growth as untreated, 0 = no growth, -100 = all killed)
Common to all, as to conditions: 10 µM unless noted

The panel holds about 83,000 compounds, 20% with a hit somewhere; the sample as a whole holds those more often.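 Growth was measured after 48 h exposure to one concentration of compound in 96-well plates. Values under 10 count as active.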 A number with no mark means an inactive call. Calls of active or inactive are those of the source.

On to `Nc1nc(-c2ccc(F)cc2)cc(-c2cnn(-c3ccccc3)n2)n1`, for which the growth in the assay with DU-145 prostate was 104%; with MALME-3M melanoma it was 124%; in the assay with MDA-MB-231 breast, 102%; in the assay on RXF 393 renal, 97.4%; with SF-268 CNS, 98.8%; in the assay with SF-295 CNS, 107%. The growth with SF-539 CNS is 106%; with UACC-257 melanoma it was 95.8%; in the assay with M14 melanoma, 117%.

As for `C[C@@H]1CC[C@@H]2[C@@H]1[C@H](OC(=O)/C=C/c1ccccc1)[C@]1(C3CCCCC3)C[C@@H](OC(=O)CO)[C@@]2(C)O1`, the growth with DU-145 prostate is 81.5%; in the assay on MALME-3M melanoma it was 104%; in the assay on MDA-MB-231 breast, 84.7%; with RXF 393 renal, 26.9%; with SF-268 CNS it was 32.1%; with SF-295 CNS it was 87.5%. In addition, the growth with SF-539 CNS is 89.6%; in the assay with UACC-257 melanoma it was 67.8%; in the assay with M14 melanoma, 89.9%.

For `CCOC(=O)C(CC)n1c(=O)c2cc(OC)c(OC)cc2c2cnc3[nH]ccc3c21` (configuration not stated), the growth is 78.5% in the assay with DU-145 prostate; 98.9% in the assay with MALME-3M melanoma; 70.5% in the assay with MDA-MB-231 breast; 34.5% in the assay on RXF 393 renal; 67.4% in the assay on SF-268 CNS; 65% in the assay on SF-295 CNS. The values for the growth with SF-539 CNS, in the assay with UACC-257 melanoma and with M14 melanoma were 66.3%, 97.5% and 88.5%, respectively.

Regarding `CN1CCN(Cc2ccc(NC(=O)c3[nH]ncc3Nc3ncnc4sccc34)cc2)CC1`, the growth was 7.12% (active) in the assay with DU-145 prostate; 16.7% in the assay with MALME-3M melanoma; -4.43% (active) with MDA-MB-231 breast; -51.1% (active) in the assay with RXF 393 renal; -3.74% (active) with SF-268 CNS; 24% in the assay with SF-295 CNS. Further, the growth is -30.2% (active) in the assay on SF-539 CNS, 33.9% in the assay on UACC-257 melanoma and 22.6% in the assay on M14 melanoma.

Turning to `CN(C)CCOc1ccc(-c2nc3ccc(-c4nc5ccc(N6CCN(C)CC6)cc5[nH]4)cc3[nH]2)cc1`, the growth was 82.4% with DU-145 prostate; 24.1% in the assay with MALME-3M melanoma; 73.4% in the assay on MDA-MB-231 breast; 48.3% in the assay with RXF 393 renal; 65.8% with SF-268 CNS; 54.6% in the assay on SF-295 CNS. For the same molecule, the results for the growth in the assay with SF-539 CNS, with UACC-257 melanoma and in the assay with M14 melanoma were 49.8%, 41.2% and 51.3%, respectively.

For the molecule `Cn1cc(-c2ccc(-c3cn(C)c4ncccc34)[nH]2)c2cccnc21`, the growth with DU-145 prostate is 94.2%; in the assay on MALME-3M melanoma it was 86.5%; in the assay with MDA-MB-231 breast, 63.8%; in the assay on RXF 393 renal, 10.6%; with SF-268 CNS, 45.9%; with SF-295 CNS, 86.3%. The growth is 64.6% in the assay on UACC-257 melanoma and 76.2% with M14 melanoma.

Take `CN(C)CC(=O)Nc1ccc(Cn2nnc3c2C(=O)c2nnn(Cc4ccc(NC(=O)CN(C)C)cc4)c2C3=O)cc1`: the growth in the assay on DU-145 prostate is -96.2% (active); in the assay with MALME-3M melanoma, -81.2% (active); with MDA-MB-231 breast, -14.2% (active); in the assay on RXF 393 renal, -77.4% (active); with SF-268 CNS, -49.1% (active); in the assay with SF-295 CNS, -87.4% (active). For the same molecule, the figures for the growth in the assay on UACC-257 melanoma and with M14 melanoma were -71.1% (active) and -89.4% (active), respectively.

With `COc1ccc(-c2cn3c(-c4ccc(OC)cc4)cnc3c(Oc3ccc4c(C)cc(=O)oc4c3)n2)cc1`, the growth is 29.5% in the assay with DU-145 prostate; 26.7% with MALME-3M melanoma; 6.29% (active) in the assay with MDA-MB-231 breast; -20.8% (active) with RXF 393 renal; 65.7% in the assay with SF-268 CNS; 23.3% in the assay with SF-295 CNS. The growth in the assay with SF-539 CNS was -21.1% (active); in the assay on UACC-257 melanoma, 29.2%; in the assay on M14 melanoma it was 38.6%.

Turning to `COc1ccc2nc3cc(Cl)ccc3c(N3CCN(c4ccnc(N5CCOCC5)n4)CC3)c2c1`, the growth with DU-145 prostate is 24.2%; in the assay on MALME-3M melanoma, 80.3%; in the assay on MDA-MB-231 breast it was 45.1%; in the assay with RXF 393 renal it was 8.55% (active); in the assay on SF-268 CNS, 45.3%; in the assay on SF-295 CNS it was 88.7%. Further, the growth in the assay on UACC-257 melanoma is 76.9%; in the assay with M14 melanoma, 86.6%.

Take `CCN1CCN(Cc2ccc(NC(=O)Nc3nc4ccc(Oc5ccnc(C(=O)NC)c5)cc4s3)cc2C(F)(F)F)CC1`: the growth was -16.1% (active) with DU-145 prostate; -68% (active) in the assay with MALME-3M melanoma; -78.4% (active) in the assay on MDA-MB-231 breast; -88.4% (active) with RXF 393 renal; -47.3% (active) in the assay on SF-268 CNS; -23.9% (active) in the assay with SF-295 CNS. Further, the values for the growth in the assay with SF-539 CNS, in the assay on UACC-257 melanoma and in the assay on M14 melanoma were -85.2% (active), -49.2% (active) and -76.2% (active), respectively.

For `COc1ccc(-c2cc(-c3cccnc3)nc3sc4c(=O)n(-c5ccc(C)cc5)nnc4c23)cc1OC`, the growth in the assay on DU-145 prostate was 107%; in the assay with MALME-3M melanoma it was 96%; in the assay with MDA-MB-231 breast it was 79.6%; with RXF 393 renal, 101%; with SF-268 CNS it was 101%; in the assay on SF-295 CNS, 96.6%. Moreover, the growth in the assay on SF-539 CNS is 93.4%; in the assay on UACC-257 melanoma, 104%; in the assay on M14 melanoma, 104%.

On to `COCCOc1ccc(-c2nc3ccc(-c4nc5ccc(N6CCN(C)CC6)cc5[nH]4)cc3[nH]2)cc1`, for which the growth with DU-145 prostate was 29.7%; in the assay with MALME-3M melanoma, -38.9% (active); with MDA-MB-231 breast, 8.21% (active); in the assay on RXF 393 renal it was -62.8% (active); with SF-268 CNS it was 7.43% (active); in the assay with SF-295 CNS it was 48.4%. In addition, the growth with SF-539 CNS is -30.7% (active); in the assay on UACC-257 melanoma it was 8.32% (active); in the assay on M14 melanoma, 1.05% (active).

For the molecule `COC(=O)[C@H](C(C)C)n1c(=O)c2cc(OC)c(OC)cc2c2cnc3[nH]ccc3c21`, the growth with DU-145 prostate was 51.4%; with MALME-3M melanoma, 85.1%; in the assay with MDA-MB-231 breast, 48%; in the assay on RXF 393 renal it was -0.674% (active); with SF-268 CNS, 45.6%; with SF-295 CNS it was 25.2%. Further, the figures for the growth in the assay on SF-539 CNS, in the assay with UACC-257 melanoma and in the assay with M14 melanoma were 9.26% (active), 78.7% and 76.1%, respectively.

For `O=C(/C=C/c1cccc(Br)c1)c1ccccc1`, the growth in the assay with DU-145 prostate is 92.1%; in the assay on MALME-3M melanoma, 99.3%; with MDA-MB-231 breast, 92.7%; with RXF 393 renal, 89.9%; with SF-268 CNS, 89%; in the assay on SF-295 CNS it was 94.9%. Further, the results for the growth in the assay on SF-539 CNS, with UACC-257 melanoma and in the assay with M14 melanoma were 103%, 81.7% and 91.1%, respectively.

Take `O=C(Cn1cc(CN2C(=O)c3ccccc3S2(=O)=O)nn1)Nc1ccc([N+](=O)[O-])cc1Cl`: the growth with DU-145 prostate is 105%; with MALME-3M melanoma, 101%; in the assay on MDA-MB-231 breast, 90%; in the assay on RXF 393 renal, 110%; in the assay on SF-268 CNS, 100%; in the assay on SF-295 CNS, 108%. In addition, the growth in the assay on SF-539 CNS was 101%; in the assay on UACC-257 melanoma, 98.6%; in the assay on M14 melanoma, 106%.
